Our source for the PBM binding z-score values is the supplement of paper PMC6555819.

Assay in all cases: PBM binding z-score (relative to random genomic background probes); higher = stronger binding; sequences stand for … in GC…GCGATTGACAGCGTAGAATGAAGG
Assay [1] has as its system FXR:RXRa (NR concentration 270 nM, RXRa partner concentration 90 nM). In outline: (§1)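 Binding z-scores were set against random background probes. The data came from custom Agilent 4×180K protein-binding microarrays carrying double-stranded probes with 34-nt variable regions, incubated 1 h with ligand-free nuclear receptor dimers. Partner-specific antibodies detected binding, and scanned fluorescence was regression-normalized.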

The subject of assay [2] is LXRa:RXRa (NR concentration 270 nM, RXRa partner concentration 90 nM). The essentials: as §1
Assay [3] deals with LXRa homodimer (NR concentration 270 nM). In outline:
as §1

For assay [4], the system named is LXRb:RXRa (NR concentration 270 nM, RXRa partner concentration 90 nM). In outline:
as §1

Assay [5] has as its system PPARa:RXRa (NR concentration 270 nM, RXRa partner concentration 90 nM). The essentials:
as §1

For assay [6], the system named is PPARg:RXRa (NR concentration 180 nM, RXRa partner concentration 90 nM). The essentials: as §1
The test system of assay [7] is PPARg:RXRa 270nM:90nM, anti-RXR (NR concentration 270 nM, RXRa partner concentration 90 nM). The essentials:
as §1

The subject of assay [8] is PPARg:RXRa 30nM:10nM, anti-RXR (NR concentration 30 nM, RXRa partner concentration 10 nM). In outline:
as §1

For assay [9], the system named is PPARg:RXRa 90nM:30nM, anti-RXR (NR concentration 90 nM, RXRa partner concentration 30 nM). The essentials:
as §1

The subject of assay [10] is PPARg:RXRa DBDmut IVT, anti-RXR (DBD mutation: RXRa K156A/R161A, NR concentration 270 nM, RXRa partner concentration 90 nM). In outline: as §1
In assay [11] the test system is PPARg:RXRa IVT, anti-PPARg (NR concentration 270 nM, RXRa partner concentration 90 nM). In outline: as §1
The test system of assay [12] is PPARg homodimer (NR concentration 180 nM). In outline:
as §1

For assay [13], the system named is PXR:RXRa (NR concentration 270 nM, RXRa partner concentration 90 nM). The essentials: as §1
The test system of assay [14] is PXR homodimer (NR concentration 270 nM). The essentials:
as §1

Assay [15] concerns RARa:RXR (NR concentration 270 nM, RXRa partner concentration 90 nM). The essentials: as §1
Assay [16] concerns RARa homodimer (NR concentration 270 nM). In outline: as §1
Assay [17] has as its system RARb:RXRa (NR concentration 270 nM, RXRa partner concentration 90 nM). The essentials: as §1

For CCGAGTAGGTTACGAGGGGGCATTCGGTGCGAAT, the PBM binding z-score stood at 1.7 in assay [1]; 7.08 in assay [2]; 1.42 in assay [3]; 6.21 in assay [4]; 3.53 in assay [5]; 2.41 in assay [6]. Also, the PBM binding z-score worked out at 3.16 in assay [7]; 0.729 in assay [8]; 2.56 in assay [9]; 3.74 in assay [10]; 4.36 in [11]; 1.85 in assay [12]. Also, the PBM binding z-score stood at 4.83 in assay [13]; 4.05 in assay [14]; 2.98 in [15]; 0.224 in assay [16]; 2.22 in assay [17].

Regarding TCGAGTAGGTTACGGGGGCATTAAGGGATGAAGA, the PBM binding z-score in assay [1] stood at 2.01; in [2] it was 2.81; in assay [3], 0.404; in assay [4], 4.64; in assay [5] it was 4.16; in assay [6] it was 6.03. Further, the PBM binding z-score in [7] is 5.7; in assay [8], 3.23; in assay [9], 5.14; in [10], 4.98; in [11] it was 6.1; in assay [12] it was 1.98. Further, the PBM binding z-score was 2.76 in assay [13]; 1.24 in assay [14]; 2.79 in assay [15]; 0.727 in assay [16]; 2.59 in assay [17].

On to CTATGTACGTTAAGGGGGTCATTCAGTTTGAAAG, for which the PBM binding z-score in assay [1] was 4.34; in assay [2], 4.93; in assay [3] it was 2.68; in assay [4] it was 6.5; in assay [5], 5.53; in assay [6], 3.31. Besides, the PBM binding z-score in [7] stood at 5.19; in [8], 3.25; in assay [9] it was 4.57; in assay [10], 3.42; in assay [11], 5.2; in [12], 3.11. The PBM binding z-score in assay [13] is 5.68; in [14] it was 9.08; in assay [15], 5.5; in assay [16], 1.37; in assay [17], 3.45.

For the sequence CCGAGTTGGTTACGAGGGGGCATTCAGTGCGAAT, the PBM binding z-score in assay [1] was 1.35; in assay [2] it was 3.69; in [3], 1.21; in assay [4], 4.27; in [5], 2.31; in [6], -0.0841. The PBM binding z-score in assay [7] is 0.784; in assay [8] it was -0.706; in assay [9], 0.481; in assay [10] it was 0.938; in assay [11], 1.51; in assay [12], 1.98. Moreover, the PBM binding z-score in [13] is 3.41; in [14], 7.65; in assay [15], 2.14; in [16], 0.677; in [17] it was 1.31.

With CCGAGTAGGTTACGAGGGGGCAGTCAGTGCGAAT, the PBM binding z-score is 2.18 in [1]; 6.39 in assay [2]; 0.422 in assay [3]; 5.55 in assay [4]; 3.14 in assay [5]; 2.19 in [6]. For the same sequence, the PBM binding z-score in assay [7] is 3.18; in [8], 0.853; in assay [9], 2.04; in [10], 4.71; in assay [11], 4.53; in [12], 2.79. Besides, the PBM binding z-score amounted to 3.74 in [13]; 1.86 in [14]; 2.38 in [15]; 0.525 in [16]; 2.15 in [17].

Consider TGGAGTAGGTTACGGGGGCATTCAGGGATGAAGA, for which the PBM binding z-score was determined as 3.28 in assay [1]; 3.37 in assay [2]; 1.38 in [3]; 5.17 in assay [4]; 4.73 in assay [5]; 7.46 in assay [6]. In addition, the PBM binding z-score in [7] was found to be 6.49; in [8] it was 4.07; in assay [9], 5.66; in assay [10] it was 6.12; in [11] it was 7.33; in [12] it was 3.02. Also, the PBM binding z-score in assay [13] was found to be 3.97; in assay [14], 3.87; in assay [15], 3.46; in assay [16] it was 1.99; in [17], 3.1.

Take TAGAGTAGGTTACGGGGGCATTCAGGGATGAAGA: the PBM binding z-score in assay [1] is 2.76; in [2] it was 3.19; in assay [3] it was 1.55; in [4], 5.06; in assay [5], 4.61; in assay [6] it was 7.4. In addition, the PBM binding z-score in assay [7] was found to be 6.43; in assay [8] it was 4.51; in [9], 5.78; in [10], 5.84; in [11] it was 6.92; in [12] it was 2.22. The PBM binding z-score in assay [13] turned out to be 3.17; in assay [14], 2.11; in assay [15], 3.35; in [16], 1.56; in assay [17], 2.85.

Turning to TCGACTAGGTTACGGGGGCATTCAGGGATGAAGA, the PBM binding z-score came out at 2.94 in assay [1]; 2.96 in assay [2]; 1.01 in assay [3]; 5.58 in assay [4]; 4.29 in assay [5]; 6.51 in assay [6]. Besides, the PBM binding z-score stood at 5.97 in assay [7]; 4.68 in assay [8]; 5.76 in assay [9]; 5.37 in assay [10]; 6.51 in assay [11]; 2.41 in assay [12]. Besides, the PBM binding z-score in assay [13] worked out at 3.59; in assay [14] it was 2.11; in [15], 3.47; in [16], 0.467; in assay [17] it was 2.91.
